These results are taken from PubChem BioAssay (NCI).

SMILES strings stand for the structures. This is part of a sample that, as a whole, favours compounds with a hit. Of some 83,000 tested, about 20% had one in any assay.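 Single-concentration screen, 48 h exposure, 96-well plates. Endpoint: percent growth. Below 10 = active.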 Unmarked numbers belong to inactive results. Active and inactive are the calls of the source.

The subject of this test is HL-60(TB) leukemia. Put plainly: NCI-60 one-dose screen, 48 h (100 = growth as untreated, 0 = no growth, -100 = all killed). The settings on record: 10 µM unless noted.
Consider `Oc1ccc(-c2nc(-c3ccc4oc5ccc(-c6[nH]c(-c7ccc(O)cc7)nc6-c6ccccc6)cc5c4c3)c(-c3ccccc3)[nH]2)cc1`, for which the growth was 39.9%. With `CN1C(=O)[C@H]2c3c1cccc3[C@@]13NC(=O)O[C@H]1[C@H](CCC3(C)C)C2(C)C`, the growth was 97.9%. As to `CCOC(=O)c1sc(NC(=O)COc2cccc(/C=C3\Cc4ccc(Cl)cc4C3=O)c2)nc1C`, the growth was 120%. Under `O=C(CNCCN1CCOCC1)N1c2cccc3cccc(c23)N(C(=O)CNCCN2CCOCC2)C1c1cn(-c2ccccc2)nc1-c1cccc([N+](=O)[O-])c1` stands 67.6%; under `COc1ccncc1C#Cc1cncc(C(=O)Nc2ccc(CN3CCN(C)CC3)c(C(F)(F)F)c2)c1`, 8.01% (active); under `CCN(CC)CCn1c2ccc(OC)cc2c2sc3cc(OC)ccc3c(=O)c21`, 7.58% (active). In the case of `COc1ccc(CN2C(=O)C(Cl)=C(Nc3cccc(C(F)(F)F)c3)C2=O)cc1`, the growth was 29%. Under `COc1ccc(-c2cc(-c3cn(-c4cccc(Cl)c4)nc3-c3ccc(OC)cc3)on2)cc1` stands 93.6%.

For the compound `O=C1CN(CO)C(=O)CN1CO`, the growth was 107%. `CCNCCNc1cc(-c2ccc(C#N)cc2)c(C#N)c2nc3ccccc3n12`: the growth was -45.4% (active). As for `Cc1cc(C)c([O-])c(CN(C)CCN(C)Cc2cc(C)cc(C)c2[O-])c1.O=C([O-])c1cccc(C(=O)[O-])n1.[Ti+4]`, the growth was -7.45% (active).

In the case of `NS(=O)(=O)c1ccc(-c2cc(-c3nnc(SCC(=O)Nc4ccc(C(=O)/C=C/c5ccc(Cl)cc5)cc4)n3-c3ccccc3)c3ccccc3n2)cc1`, the growth is 92.2%.
